From PubChem BioAssay
MsrA inh: bovine MsrA enzyme inhibitors, primary screen, biochemical, absorbance, HTS; purified bovine MsrA, absorbance read-out; actives 0.75% (n = 360,000); AID 651718, 2012; inhibition, % at 15.5 µM
pCIP destab: p/CIP-EGFP fusion destabilizers, primary screen, fluorescence, F442A cells; Q05BA5; 16 h; decrease of EGFP signal, % at 10 µM; actives 0.01% (n = 290,000);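 active means EGFP signal decrease of at least 30% at 10 µM or well 3 SD below plate mean, unless failing retest; inactive means the rest, including hits failing retest or dose response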
14-3-3 Bad PPI: inhibitors of 14-3-3 zeta/Bad binding, primary screen, biochemical, TR-FRET, bovine 14-3-3 zeta; 14-3-3 protein zeta/delta (Bos taurus), P63103; TR-FRET 14-3-3zeta/Dy647-pBad peptide displacement, 1 h; inhibition, % at 21.7 µM; actives 0.71% (n = 220,000);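 active means inhibition above about 70%, limit read from the data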
bovine MsrA act: bovine MsrA enzyme activators, primary screen, biochemical, absorbance, HTS | activation, % at 10.6 µM | AID 602163, 2012 | Methionine sulfoxide reductase A (Bos taurus) | actives 0.3% (n = 360,000) | purified bovine MsrA, absorbance read-out; in the data active means activation above about 7.5%
MsrA inh confirm: bovine MsrA inhibitors, retest, confirmation, biochemical, absorbance, HTS. shares compounds with MsrA inh. purified bovine MsrA, absorbance read-out. inhibition, % at 15.5 µM. actives 41% (n = 2,300);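 further: coupled to thioredoxin reductase with NADPH and selenocystamine and DMSO as substrate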
Each line names hits and unclear results; the compound was inactive in the other large screens (follow-up assays come after a bar, where shown). Compounds with a hit are over-represented: about 1.4% of the library has one in this group of screens. Unless noted, no stated cut-off is given here; in the data, active means inhibition above about 4.5%; inactive means the rest.

CCc1nc(N)c(C#N)c(-c2ccccc2OC)c1C	MsrA inh 4.7 | MsrA inh confirm inactive
Cc1ccccc1C(=O)N1CCCC(N2CCN(Cc3ccc4c(c3)OCO4)CC2)C1 (stereo not drawn)	none (no result: 14-3-3 Bad PPI)
CCn1c(C)nc2cc(C(=O)N/N=C/c3ccc(N4CCOCC4)cc3)ccc21	MsrA inh 5.5 | MsrA inh confirm 6.0
O=C(O)c1ccc(/C=N/NC(=S)NCCN2CCOCC2)cc1	MsrA inh 6.1 | MsrA inh confirm inactive
Cc1nc(-c2cccc(S(=O)(=O)N3CCC(C)CC3)c2)cs1	none
CC1CCN(C(=O)c2ccc3c(c2NCCO)C(=O)c2ccccc2C3=O)CC1	none
CCOC(=O)C1(N(CC)CC)Sc2cc(C)ccc2NC1=O (stereo not drawn)	none
CCOC(=O)C(C(=O)OCC)C(C)(C)/C(C)=N\Nc1ccc([N+](=O)[O-])cc1[N+](=O)[O-]	none
COCc1nnc(NC(=O)c2cc3ccccc3o2)s1	MsrA inh 5.1 (no result: 14-3-3 Bad PPI) | MsrA inh confirm inactive
C/C=C/C=C/C(=O)c1cc(C)c(OC(=O)CNC(=O)OC(C)(C)C)c(C)c1O	none (no result: pCIP destab, 14-3-3 Bad PPI, bovine MsrA act)
CCc1cc(=O)oc2cc(C)cc(OC(C)C(=O)NC(Cc3c[nH]c4ccc(O)cc34)C(=O)O)c12 (stereo not drawn)	none (no result: 14-3-3 Bad PPI)
COc1ccc(NC(=O)c2ccc(-n3cnnn3)cc2)c([N+](=O)[O-])c1	none (no result: 14-3-3 Bad PPI)
Cc1ccc(-c2nc(=S)c3c(n2CC2CCCO2)CC(C)(C)OC3)cc1 (stereo not drawn)	MsrA inh 4.9 | MsrA inh confirm inactive
COc1cc(/C=N/N=C(\N)c2nonc2N)cc(OC)c1O	none
CC1(C)CC(NC(=O)c2ccc(F)cc2)CC(C)(C)N1	none (no result: pCIP destab, 14-3-3 Bad PPI)
CCOc1ccc(N(C)S(=O)(=O)c2cc(-c3cc(C)no3)ccc2C(C)C)cc1	MsrA inh 10.9 (no result: 14-3-3 Bad PPI) | MsrA inh confirm 12.1
CC1CC(C)CN(C(=O)c2cc3cc(Br)cc(Br)c3o2)C1 (stereo not drawn)	MsrA inh 5.4 | MsrA inh confirm inactive
CCOc1ccc2nc(N3C(=O)CNC3=S)sc2c1	MsrA inh 7.3 | MsrA inh confirm 4.6
CC(C)=CCN1C(=O)[C@]2(OCCC=C[C@H]2C)c2c(Br)cccc21	none (no result: pCIP destab, 14-3-3 Bad PPI, bovine MsrA act)
COc1cc(/C=C2/C(C)=C(C#N)c3nc(N)c(C#N)c(C)c32)ccc1OCC(=O)O	MsrA inh 5.0 (no result: bovine MsrA act) | MsrA inh confirm inactive
Cc1ncsc1C(=O)Nc1nc2c(s1)CC(C)CC2 (stereo not drawn)	MsrA inh 6.3 | MsrA inh confirm inactive
CSc1ccc(/C=N/NC(=O)c2ccc3nc[nH]c3c2)cc1	MsrA inh 5.1 (no result: pCIP destab, 14-3-3 Bad PPI) | MsrA inh confirm 6.1
CC(=O)O[C@@H]1C=C[C@@H](C#Cc2ccc(C(C)(C)C)cc2)O[C@@H]1COC(=O)NC(C)C	none (no result: pCIP destab, 14-3-3 Bad PPI, bovine MsrA act)
Clc1cccc(Cc2c(C3CCCCC3)nc3ccc(Br)cn23)c1	none (no result: pCIP destab, 14-3-3 Bad PPI)
Cc1ccsc1/C=N\NC(=O)c1ccc2c(c1)OCO2	MsrA inh 5.1 | MsrA inh confirm 5.5
O=C(O)c1cc(N/N=C/C=C/c2ccccc2)ccc1Cl	MsrA inh 5.1 | MsrA inh confirm inactive
CCn1c(C)nc2cc(C(=O)N/N=C/c3ccc(OC)cc3)ccc21	none
COc1cc(C(=O)NN=C2c3ccccc3-c3ccccc32)cc(OC)c1OC	none (no result: pCIP destab, 14-3-3 Bad PPI, bovine MsrA act)
Cc1ccc(C(=O)N/N=C/C=C/c2ccccc2)cc1	MsrA inh 4.9 | MsrA inh confirm 4.6
O=C(C1=C(O)C(=O)N(CCOCCO)C1c1cccc([N+](=O)[O-])c1)c1cccs1 (stereo not drawn)	MsrA inh 5.0 | MsrA inh confirm inactive
O=C(COC(=O)/C=C/c1ccc(OC(F)F)cc1)Nc1cccc(S(=O)(=O)N2CCOCC2)c1	none (no result: pCIP destab, 14-3-3 Bad PPI)
O=[N+]([O-])c1ccc(C2CCCC/C2=N/OCc2ccccc2F)c([N+](=O)[O-])c1 (stereo not drawn)	MsrA inh 9.2 | MsrA inh confirm 6.9
COc1ccccc1N1CCN(C2CC(=O)N(c3ccc(F)cc3)C2=O)CC1 (stereo not drawn)	none (no result: 14-3-3 Bad PPI)
CCN(c1ccccc1)S(=O)(=O)c1cccc(C(=O)Nc2cccc(C)n2)c1	none (no result: pCIP destab, 14-3-3 Bad PPI)
O=C(N/N=C/c1cccc([N+](=O)[O-])c1)c1cccs1	none
C/C(CCC(=O)O)=N/Nc1ccc([N+](=O)[O-])cc1[N+](=O)[O-]	MsrA inh 13.3 | MsrA inh confirm 9.8
CCOCCCNC(=O)C(NC(=O)c1ccc(NC(C)=O)cc1)c1ccc(C)cc1 (stereo not drawn)	none
C#CCOc1ccc(C2C(C#N)=C(N)Oc3cc(O)ccc32)cc1 (stereo not drawn)	none (no result: 14-3-3 Bad PPI)
O=C(N/N=C/c1cn(-c2ccccc2)nc1-c1ccc2c(c1)OCCO2)c1ccncc1	MsrA inh 5.0 | MsrA inh confirm inactive
Cc1ccsc1/C=N\NC(=O)c1cc(C(C)(C)C)[nH]n1	MsrA inh 5.3 | MsrA inh confirm inactive
O=C(C1CC1)N1CCC(c2nc(-c3ccc(S(=O)(=O)N4CCCC4)cc3)no2)CC1	none
O=C(NNC(=O)c1ncc(Cl)c(Cl)c1Cl)c1ccc(F)cc1	none (no result: 14-3-3 Bad PPI)
COc1cc(-c2nnc(-c3cccs3)o2)cc(OC)c1OC	none
O=C1NC(=Nc2ccc(O)cc2)S/C1=C/c1ccco1	MsrA inh 4.7 | MsrA inh confirm 4.7
COc1ccccc1-c1c(C)c(C)nc(N)c1C#N	none
Nc1[nH]c(C(=O)c2ccc(Br)cc2)c(-c2cccc3ccccc23)c1C(=O)NCCc1c[nH]c2ccccc12	none (no result: pCIP destab, 14-3-3 Bad PPI, bovine MsrA act)
Cc1ccc(C(=O)N/N=C/c2ccc(N3CCOCC3)cc2)c(C)c1	MsrA inh 5.5 | MsrA inh confirm inactive
O=C(O)CSc1nc2sc3c(c2c(=O)n1-c1ccccc1)CCC3	MsrA inh 5.0 | MsrA inh confirm inactive
NC(N)=N/N=C/c1ccc(OCc2ccccc2)cc1	none
CCOc1cc(/C=N/NC(=O)c2cccs2)cc([N+](=O)[O-])c1O	MsrA inh 8.2 | MsrA inh confirm 4.9
COc1ccc(C(=O)N(C)c2ccccc2C(=O)NCCc2ccccc2)cc1	none (no result: 14-3-3 Bad PPI)
CCCn1ncc(CN2CCC(C(=O)Nc3cccc(-c4cccc(F)c4)c3)CC2)c1C	none (no result: 14-3-3 Bad PPI)
Cc1cc(N2CCNC[C@H]2C)ccc1N1CCN(Cc2ccccc2)[C@@H](C)C1	none (no result: pCIP destab, 14-3-3 Bad PPI, bovine MsrA act)
COc1ccc(C2=NOC(C(=O)NCc3cccnc3)C2)cc1 (stereo not drawn)	none (no result: 14-3-3 Bad PPI)
C[C@H](O)[C@@H]1C(=O)N2CCc3c([nH]c4c(-c5ccc6c(c5)OCO6)cccc34)[C@@H]2C[C@@H]1N(C)C(=O)NC1CCCCC1	none (no result: pCIP destab, 14-3-3 Bad PPI, bovine MsrA act)
CC(Nc1cc(N2CCN(S(=O)(=O)N(C)C)CC2)ccc1[N+](=O)[O-])c1ccccc1 (stereo not drawn)	MsrA inh 8.5 | MsrA inh confirm 8.0
O=[N+]([O-])c1ccc(N2CCN(S(=O)(=O)c3ccccc3[N+](=O)[O-])CC2)cc1NCc1cccnc1	none
CC(Nc1cc(N2CCN(S(C)(=O)=O)CC2)ccc1[N+](=O)[O-])c1ccccc1 (stereo not drawn)	MsrA inh 24 | MsrA inh confirm 20
CSCc1c(C(=O)N2CCCc3ccccc32)oc2ccccc12	MsrA inh 8.4 (no result: pCIP destab, 14-3-3 Bad PPI) | MsrA inh confirm inactive
